Rows were chosen to be rich in hits. Some 19% of all compounds tested hit in one or more screens of this group.
HT1080 IDH1KD tx – HT-1080 IDH1 knockdown cell toxicity (counter line); Potency, µM (top dose mostly 46.1 µM), most hits filed as cytotoxic; HT-1080 IDH1 knockdown viability, ATP luminescence, 48 h; actives 2% (n = 360,000)
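In this qHTS, HT-1080 cells depleted of IDH1 are exposed for 48 h at 37 °C to compound titrations. Toxicity is scored from CellTiter-Glo luminescence, with DMSO as full viability and medium alone as none.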
HT1080-NT tox – kills 2HG-producing HT-1080-NT fibrosarcoma cells. HT-1080-NT fibrosarcoma viability, CellTiter-Glo ATP luminescence, 48 h. Potency, µM (titrated, usually from 46.1 µM), most hits filed as cytotoxic. actives 1.6% (n = 360,000);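 note: NT is the 2HG producing partner of a matched IDH1 knockdown line; nearly all actives have a fitted effect of over 55% in size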
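Read-out is CellTiter-Glo luminescence after 10 minutes at room temperature, following 48 hours' compound treatment of HT-1080-NT cells (750 cells/well, RPMI, 5% FBS, 37 degrees C).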
TDP1 cell noCPT – qHTS for Inhibitors of human tyrosyl-DNA phosphodiesterase 1 (TDP1): qHTS in cells in absence of CPT. DT40 Tdp1-/- hTDP1 cells, no CPT, ATP luminescence, 48 h. Potency, µM (series often up to 46.2 µM), most hits filed as inhibitors. actives 15% (n = 420,000); note: nearly all actives have a fitted effect of over 55% in size
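Readout: luminescence from CellTiter-Glo after 30 min in the dark at RT. Cells: DT40 Tdp1-/- with stable hTDP1, 400/well. Exposure: compounds alone, ≥48 hr, 37 °C.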
DT40 TDP1 CPT – growth inhibition of DT40 Tdp1-/-;hTDP1 cells with camptothecin (screen for TDP1 inhibitors); chicken DT40 Tdp1-/-;hTDP1 cells + 20 nM CPT, ATP luminescence, 48 h; actives 12% (n = 420,000); Potency, µM (series often up to 46.2 µM), usual class: inhibitors; note: nearly all actives have a fitted effect of over 55% in size
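Cell growth measured by CellTiter-Glo luminescence after a minimum 48 h, 37 C compound exposure with 20 nM CPT in Tdp1-knockout DT40 cells stably expressing hTDP1, seeded 400/well; qHTS titration format.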
IL1B secr inh – inflammasome signaling inhibition, IL-1 beta readout. activity change, % at 57.5 µM. AID 743279. actives 4.7% (n = 360,000). THP-1 LPS/ATP IL-1B secretion, AlphaLISA, 16 h; stronger effect = lower value; in the data active = activity change below about -50%; inconclusive = mostly about -30% to -49%
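THP-1 cells pretreated 1 hr with compounds (up to 57.5 uM final), then stimulated with LPS (250 ng/mL final) plus ATP (1.25 mM final); secreted IL-1B measured by AlphaLISA after 16 hr, decreased signal indicating inhibition.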
ELG1 DNA repair – blocks ELG1-dependent DNA repair in HEK293T cells | actives 2.3% (n = 330,000) | HEK293T ELG1-luciferase reporter, luminescence, 16 h; DNA damage induced by 5-fluorouridine | Potency, µM (titrated, usually from 46.1 µM), most hits filed as inhibitors; note: nearly all actives have a fitted effect of over 55% in size
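In this reporter screen, reduction of luminescence relative to DMSO vehicle indicated activity. Compounds and 5-fluorouridine were added together to 2,000 cells per well, incubated for 16 hr at 37 °C, then developed with ONE-Glo.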
Each line names hits and unclear results; the compound was inactive in the other large screens. Unless noted, calls come from the whole dose curve; as a rule, active = well fitted curve in the direction sought with a large enough effect; inconclusive = small, poorly fitted or top-dose-only effect, or another doubt; inactive = no such curve, though single readings can be large; an effect the other way counts as inactive or inconclusive.

CS(=O)(=O)N1Cc2ccccc2CC1C(=O)OCC(=O)NCCc1ccc(S(N)(=O)=O)cc1 (stereo unspecified)	none
Cc1cccc(C)c1NS(=O)(=O)c1c(C(=O)N2CCCCC2)c(C)n(C)c1C	none
COc1ccc(NC(=O)c2cc(-c3sc(NC(=O)c4ccccc4)nc3C)n(-c3ccc(Br)cc3)n2)cc1	none (no result: ELG1 DNA repair)
CCCC(=O)Nc1nc(C)c(-c2csc(Nc3ccccc3OC)n2)s1	TDP1 cell noCPT inconclusive, ELG1 DNA repair 23µM
Cc1ccc(C(=O)NNC(=S)NC(=O)c2ccc(Cl)cc2)cc1	HT1080 IDH1KD tx inconclusive, TDP1 cell noCPT inconclusive, DT40 TDP1 CPT 16µM
O=C1C2C3C=CC(C3)C2C(=O)N1/N=C/c1cn(Cc2ccccc2)c2ccccc12 (stereo unspecified)	TDP1 cell noCPT inconclusive, DT40 TDP1 CPT 16µM
Cc1ccc(-n2ncc3c2CC(C)(C)CC3NC(=O)CCc2cccnc2)cc1 (stereo unspecified)	TDP1 cell noCPT 16µM, DT40 TDP1 CPT 23µM, ELG1 DNA repair inconclusive
CCCC(=O)N1CCC1(C)C(=O)Nc1ccc2scnc2c1 (stereo unspecified)	none (no result: ELG1 DNA repair)
CNc1nc(NCc2ccccc2)c2sccc2n1	HT1080 IDH1KD tx inconclusive, HT1080-NT tox inconclusive, TDP1 cell noCPT 16µM, DT40 TDP1 CPT 18µM (no result: ELG1 DNA repair)
O=C1NC[C@@H](CCCCN2C[C@H](Cc3ccc(O)cc3)N(CC3CCCCC3)C(=O)C2=O)N(CC2CCCCC2)C1=O	none (no result: ELG1 DNA repair)
CO[C@H]1[C@H](NC(=O)c2ccco2)c2ccccc2C12CCN(Cc1cccn1-c1ccccn1)CC2	none (no result: HT1080 IDH1KD tx, HT1080-NT tox, IL1B secr inh, ELG1 DNA repair)
O=C(N/N=C/c1ccc(OC(F)F)cc1OC(F)F)NC1CCCCC1	TDP1 cell noCPT inconclusive, DT40 TDP1 CPT inconclusive, IL1B secr inh -81, ELG1 DNA repair inconclusive
O=C1Nc2ccc([N+](=O)[O-])cc2OC1CCN1CCN(Cc2ccc3c(c2)OCO3)CC1 (stereo unspecified)	TDP1 cell noCPT inconclusive, IL1B secr inh -50.6
COCCNCC(=O)Nc1ccc(C)c(S(=O)(=O)N2CCCCC2)c1	none
COc1ccc(/C=C2/SC(=S)N(CCCC(=O)N3CCN(C)CC3)C2=O)cc1	TDP1 cell noCPT 21µM, DT40 TDP1 CPT inconclusive, ELG1 DNA repair inconclusive
CNC(=O)c1ccc(-c2ccc(Cl)c(Cl)c2)s1	TDP1 cell noCPT inconclusive, ELG1 DNA repair inconclusive
CCCCCCc1ccc(OCC(=O)O)cc1OCC(=O)O	none
CC(=NNC(=S)Nc1cccc(C)c1)c1ccccn1	HT1080 IDH1KD tx inconclusive, TDP1 cell noCPT 0.0326µM, DT40 TDP1 CPT 0.0184µM (no result: ELG1 DNA repair)
CC(=O)Nc1ccc2c(c1)C(C)(C)C(C)N2C (stereo unspecified)	TDP1 cell noCPT inconclusive, DT40 TDP1 CPT 16.4µM, ELG1 DNA repair inconclusive
O=C(Nc1ccc(S(=O)(=O)N2CCOCC2)cc1)c1c(F)cccc1F	none
COc1ccc(N2CCN(C(=O)COC(=O)c3ccco3)CC2)cc1	ELG1 DNA repair inconclusive
CN1CC(=O)N(CC(=O)Nc2cccc(C#N)c2)c2ccccc2C1=O	none (no result: HT1080 IDH1KD tx, HT1080-NT tox, IL1B secr inh, ELG1 DNA repair)
CCCCC(CC)CN=C(N)NC(N)=NCCCCCCN=C(N)NC(N)=NCC(CC)CCCC (stereo unspecified)	HT1080 IDH1KD tx 23.1µM, HT1080-NT tox 7.31µM, TDP1 cell noCPT 9.2µM, DT40 TDP1 CPT 13µM, IL1B secr inh -103.7, ELG1 DNA repair inconclusive
CCC(C)(C)c1ccc(OCCCC[n+]2ccccc2)c(C(C)(C)CC)c1	HT1080 IDH1KD tx inconclusive, HT1080-NT tox 16µM, TDP1 cell noCPT 0.012µM, DT40 TDP1 CPT 0.58µM, ELG1 DNA repair 18µM
COc1c(C)cc(C(=O)C2CCCN(Cc3cccc4nccnc34)C2)cc1C (stereo unspecified)	TDP1 cell noCPT 16µM, DT40 TDP1 CPT inconclusive, ELG1 DNA repair inconclusive
CCCCCc1ccc(OCCCC[n+]2ccc(C)cc2)c(CCCCC)c1	HT1080 IDH1KD tx 6.5µM, HT1080-NT tox 6.5µM, TDP1 cell noCPT 0.46µM, DT40 TDP1 CPT 1µM, IL1B secr inh -100, ELG1 DNA repair 15µM
COc1ccccc1NC(=S)NN=C(C)c1ccccn1	HT1080 IDH1KD tx inconclusive, TDP1 cell noCPT 0.146µM, DT40 TDP1 CPT 0.013µM (no result: ELG1 DNA repair)
COc1cc(=O)n2c(c1C(=O)NC(C)c1ccco1)CCN(C(=O)c1cccc(C)c1)CC2 (stereo unspecified)	none (no result: HT1080 IDH1KD tx, HT1080-NT tox, IL1B secr inh, ELG1 DNA repair)
Cc1cc(NC(=O)C(C)(C)Oc2ccc(Cl)cc2)cc(-c2nc3ncccc3o2)c1O	none (no result: HT1080 IDH1KD tx, HT1080-NT tox, IL1B secr inh, ELG1 DNA repair)
c1ccc2cnccc2c1	none (no result: HT1080 IDH1KD tx, HT1080-NT tox, IL1B secr inh, ELG1 DNA repair)
COc1cc(C)c2c(c1OC)C(=O)CC2	none (no result: ELG1 DNA repair)
COc1cc(/C=C2/SC(=S)N(CCC(=O)N3CCN(C)CC3)C2=O)cc(OC)c1OC	TDP1 cell noCPT 23µM, DT40 TDP1 CPT inconclusive (no result: ELG1 DNA repair)
Cc1nc(SCC(=O)CC(=O)OC(C)C)c(C#N)c(C)c1C	TDP1 cell noCPT inconclusive, DT40 TDP1 CPT 21µM, ELG1 DNA repair inconclusive
